We go through 27 compounds from PubChem BioAssay (EPA / NIEHS).

Inconclusive results are not listed. Calls of active or inactive are those of the source. The calls were made as follows, unless noted: active = hit-call score of the fitted dose curve at least 0.9, where 1 is the maximum; inconclusive = response in the unintended direction; inactive = score below 0.9.

For assay [1], the system named is Thyroperoxidase (TPO), gene 54314. In words: CCTE_Simmons_AUR_rTPO: CCTE's Amplex UltraRed Assay for Thyroperoxidase (TPO) Inhibition, Simmons Lab (AID 2283662).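 As to AC50: potency for loss of signal meaning inhibition of peroxidase activity.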 The procedure, abridged: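 Rat thyroid microsomes (5 ug protein) were incubated with test compound (8 concentrations, 5 nM–87.5 uM final, 0.5% DMSO), 25 uM Amplex UltraRed and 300 uM H2O2 in 200 mM phosphate buffer for 30 min at 37C in the dark; fluorescence read at 544/590 nm.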

The nature of assay [2]: STM_H9_CystineISnorm_perc: Stemina devTOX quickPredict H9 human embryonic stem cell (hESC)-based Assay for Cystine (CYSS) Metabolite Biomarker, Normalized (AID 2283713; active = hit-call score of the fitted dose curve at least 0.9, where 1 is the maximum; inactive = score below 0.9). The procedure, abridged:
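H9 hESC, pluripotent; compound 72h, re-dosed q24h with medium change. Last-24h medium → 40% acetonitrile deproteinization → UPLC-HRMS. CYSS area / C13-CYSS standard, then % of 0.1% DMSO median.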

Assay [3] can be described thus: Tanguay_ZF_120hpf_ActivityScore_legacy: (Legacy) Oregon State University Tanguay Lab 120 Hour Post-fertilization zebrafish Assay Score for Activity (AID 2283742).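 As to AC50: dechorionated Tropical 5D wild-type zebrafish embryos held singly per well.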 In outline:
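Embryos are staged, enzymatically dechorionated at 4 hpf, placed individually at 6 hpf, then held in test chemical (0.64% DMSO) at 28C until 120 hpf. Mortality and malformations are scored by brightfield, with non-mortality endpoints skipped for dead embryos.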

The target in assay [4] is Luciferin 4-monooxygenase (Photinus pyralis) (UniProt P08659). The assay is described as follows: CCTE_Simmons_QuantiLum_inhib_2: CCTE's Firefly Luciferase Inhibition Assay, Simmons Lab (AID 2283767).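 As to AC50: potency for inhibitors that lower luciferase luminescence relative to DMSO.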 In outline:
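Luminescence loss relative to DMSO vehicle defines inhibition; detection reagent containing 150 uM D-luciferin and 147 uM dATP (final, pH 7.8) is injected immediately before each read. Enzyme is preincubated with an 8-point titration (5 nM–87.5 uM final) for 30 min at 37C.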

Assay [5] can be described thus: CCTE_Simmons_CellTiterGLO_HEK293T: Viability Assessment in CCTE's Assays for Thyroperoxidase (TPO) Inhibition, Simmons Lab (AID 2283665).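 As to AC50: cells exposed to compound for 24 h before readout; actives reduce ATP signal below DMSO vehicle meaning cytotoxicity.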 In outline:
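HEK293T, 10 000 cells/well, DMEM + 1% FBS; 8-pt titration 5 nM–87.5 uM [final], 0.5% DMSO; 24 hr, 37C, 5% CO2; CellTiter-Glo luminescence; n=3 biological replicates.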
A general note: ATP-based viability assays read luminescence as a measure of living cells.

Assay [6] can be described thus: Tanguay_ZF_120hpf_TR_legacy: (Legacy) Oregon State University Tanguay Lab 120 Hour Post-fertilization zebrafish Assay for Touch Response (AID 2283667). The procedure, abridged: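 5D WT embryos; static exposure to 120 hpf, 28C, sealed/dark; DMSO 0.64% v/v final. TR scored present/absent; dead embryos excluded. Pos ctrl 5uM trimethyltin chloride.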
A short description of assay [7]: CCTE_Padilla_ZF_144hpf_TERATOSCORE: (Legacy) CCTE's 144 Hour Post-fertilization zebrafish Assay Teratoscore, Padilla Lab (AID 2283679; active = hit-call score of the fitted dose curve at least 0.9, where 1 is the maximum; inactive = score below 0.9;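 as to AC50: zebrafish embryos with chorions exposed by immersion from 6-8 hpf to 5 dpf with daily renewal; teratogenicity score from eye scoring of death hatching and malformations at 144 hpf; higher score means more developmental defects relative to DMSO baseline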). The procedure, abridged:
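Larvae scored by eye at 144 hpf for death, hatching and malformations after a day in clean Hanks'. Before that, daily-renewed exposure at 80 uM (0.4% DMSO, 26C) from roughly 6-8 hpf through 5 dpf, 4 embryos per chemical.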

A short description of assay [8]: ArunA_Migration_hNP: ArunA Biomedical's Oris Neuroprogenitor (hNP) Cell Migration Assay (AID 2283754). In outline:
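Human H9-derived hNP1 neuroprogenitors on Matrigel with LIF/bFGF, plated around seeding stoppers for 16 h at 37C; stoppers removed at start of 72 h chemical exposure. Calcein-AM staining, fluorescence 494/517 nm in detection zone; loss-of-signal vs DMSO; cytochalasin D control.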

Assay [9] can be described thus: ArunA_Migration_hNC: ArunA Biomedical's Oris Neural Crest (hNC) Cell Migration Assay (AID 2283755). In outline: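 Human H9-derived neural crest stem cells, 60,000/well on Matrigel, 16 h at 37C, then 72 h chemical exposure after seeding-stopper removal. Migration into detection zone read as calcein-AM fluorescence (ex494/em517), relative to DMSO.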
Assay [10] is described as follows: ArunA_NOG_NucleusCount: ArunA Biomedical's Neurite Outgrowth (NOG) Assay for Nucleus Count (AID 2283756). In outline: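 Human H9-derived differentiated neurons were exposed for 48 h right after seeding. Hoechst-stained nuclei gated by size and intensity were counted by automated high-content imaging as viable neurons. Loss of signal vs DMSO.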
Assay [11] is described as follows: ArunA_NOG_NeuriteLength: ArunA Biomedical's Neurite Outgrowth (NOG) Assay for Neurite Length (AID 2283757). In outline: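 Differentiated human H9-derived neurons were exposed for 48 h from seeding, then stained with Hoechst and βIII-tubulin. Automated high-content imaging gave total neurite length per valid neuron, counting processes >10 um. Loss of signal was scored versus DMSO.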

Assay [12] can be described thus: ArunA_NOG_NeuritesPerNeuron: ArunA Biomedical's Neurite Outgrowth (NOG) Assay for Neurites Per Neuron (AID 2283758). In outline: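 Differentiated human H9-derived neurons exposed to chemicals for 48 h from seeding, then stained with Hoechst and βIII-tubulin/DyLight 488. Automated imaging counted neurites (processes >10 um) per valid neuron; loss of signal versus DMSO scored.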

The nature of assay [13]: ArunA_NOG_BranchPointsPerNeurite: ArunA Biomedical's Neurite Outgrowth (NOG) Assay for Branch Points Per Neurite (AID 2283759). In outline:
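Automated image analysis traced neurites (processes >10 um) from valid cell bodies after Hoechst and βIII-tubulin staining. hNN cells from H9 embryonic stem cells, 48 h exposure. Fitted bidirectionally against DMSO.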

Assay [14] deals with Thyroperoxidase (TPO), gene 445522. The assay is described as follows: CCTE_Simmons_GUA_TPO: CCTE's Guaiacol Assay for Thyroperoxidase (TPO) Inhibition, Simmons Lab (AID 2283750). The procedure, abridged:
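Porcine thyroid microsomes (25 ug) in 200mM potassium phosphate, preincubated 30 s at 37C with compound (8 concentrations, 5 nM–87.5 uM) and 35mM guaiacol; 1mM H2O2 starts reaction. Absorbance change at 450nm over first 80 s; loss of signal versus DMSO, three replicates.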

Read-out in assay [15]: solute carrier (SLC10A1), SLC10A1 (gene 6554)
The assay is described as follows: LTEA_HepaRG_SLC10A1: Life Technologies and Expression Analysis (LTEA) Assay for solute carrier (SLC10A1) using HepaRG (AID 2283657; active = hit-call score of the fitted dose curve at least 0.9, where 1 is the maximum; inactive = score below 0.9). Particulars: mRNA level, 48 h; actives raise or lower the signal. In outline: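 Transcript levels were measured by qRT-PCR after human HepaRG cells received test chemical for 48 hours, up to 100 uM in half-log dilutions. Values come from bidirectional concentration-response fitting relative to 0.5% DMSO vehicle.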

Read-out in assay [16]: matrix metalloproteinase-1 (MMP1), MMP1 (gene 4312)
The assay is described as follows: LTEA_HepaRG_MMP1: Life Technologies and Expression Analysis (LTEA) Assay for matrix metalloproteinase-1 (MMP1) using HepaRG (AID 2283658; active = hit-call score of the fitted dose curve at least 0.9, where 1 is the maximum; inactive = score below 0.9). Particulars: mRNA level, 48 h; actives raise or lower the signal. The procedure, abridged:
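MMP1 transcript read by TaqMan qRT-PCR (Fluidigm array) after 48 h chemical exposure of HepaRG cells in serum-free induction medium. Eight-point half-log series, top 100 uM, 0.5% DMSO vehicle. Bidirectional curve fit against DMSO baseline.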

Read-out in assay [17]: Cytochrome P450 (CYP24A1_1), CYP24A1 (gene 1591)
The assay is described as follows: LTEA_HepaRG_CYP24A1_1: Life Technologies and Expression Analysis (LTEA) Assay for Cytochrome P450 (CYP24A1_1) using HepaRG (AID 2283671; active = hit-call score of the fitted dose curve at least 0.9, where 1 is the maximum; inactive = score below 0.9). Particulars: mRNA level, 48 h; actives raise or lower the signal. In outline: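 In this test, gene induction or suppression of CYP24A1 in human HepaRG liver cells is measured by qRT-PCR after 48 h chemical treatment (eight concentrations, maximum 100 uM). Values are fitted bidirectionally relative to DMSO.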

Sequence of Luciferin 4-monooxygenase (Photinus pyralis) (P08659 whole entry, looked up): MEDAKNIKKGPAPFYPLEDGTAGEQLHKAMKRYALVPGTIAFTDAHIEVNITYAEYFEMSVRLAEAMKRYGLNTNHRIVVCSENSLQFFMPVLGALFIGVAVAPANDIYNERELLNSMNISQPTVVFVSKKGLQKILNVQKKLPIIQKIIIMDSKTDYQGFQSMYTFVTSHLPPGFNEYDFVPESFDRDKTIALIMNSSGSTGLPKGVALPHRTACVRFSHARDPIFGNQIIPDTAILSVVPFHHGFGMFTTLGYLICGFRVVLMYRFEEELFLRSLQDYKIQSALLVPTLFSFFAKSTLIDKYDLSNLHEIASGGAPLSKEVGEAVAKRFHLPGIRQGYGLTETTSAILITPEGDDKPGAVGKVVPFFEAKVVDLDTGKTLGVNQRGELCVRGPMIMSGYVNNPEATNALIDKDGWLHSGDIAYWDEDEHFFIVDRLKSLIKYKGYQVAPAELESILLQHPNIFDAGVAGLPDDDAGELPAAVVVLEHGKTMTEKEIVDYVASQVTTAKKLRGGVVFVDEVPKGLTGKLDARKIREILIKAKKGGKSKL

As to `O=S1(=O)CCCO1`, the compound was classed as inactive in assay [1], in [3] and in [4]. Besides, the concentration at half-maximal activity (AC50) in [2] was 83 µM (active).
For the compound `CCCCCCCCCCCCCCCCOS(=O)(=O)O`, the call in assay [1], in [6], in assay [3] and in [4] was inactive. In addition, the AC50 is 26.7 µM (active) in assay [5] and 7.7 µM (active) in assay [7].
With `Cc1ccc(S(=O)(=O)NC(=O)NN2CCCCCC2)cc1`, the concentration at half-maximal activity (AC50) in [1] was 8.68 µM (active). Moreover, the call in [5], in assay [6], in assay [3] and in [4] was inactive.
Consider `NC(=O)N(O)[C@@H]1COc2cc(OCc3ccccc3)ccc21`, for which the figures for the half-maximal activity concentration (AC50) in assay [1] and in assay [4] were 1.29 µM (active) and 2.1 µM (active), respectively. The result in assay [5], in [7] and in assay [3] was inactive.
As for `OC[C@H]1O[C@@](CO)(O[C@H]2O[C@H](CO)[C@@H](O)[C@H](O)[C@H]2O)[C@@H](O)[C@@H]1O`, the result in assay [6] and in [3] was inactive.
As to `NC(=O)N1c2ccccc2C=Cc2ccccc21`, the outcome in [6] was inactive. The AC50 in assay [2] is 4.32 µM (active); in assay [3] it was 0.0251 µM (active).
Take `C=CCc1cc(S(=O)(=O)c2ccc(O)c(CC=C)c2)ccc1O`: the half-maximal activity concentration (AC50) in [1] was 14.6 µM (active); in assay [5], 79.5 µM (active); in assay [7], 60 µM (active). The compound was called inactive in assay [6], in [3] and in [4].
For the compound `Cn1cc[nH]c1=S`, the half-maximal activity concentration (AC50) in assay [1] is 0.0542 µM (active); in assay [2], 37.7 µM (active); in assay [10], 5.5 µM (active); in [11], 6.43 µM (active); in assay [12], 5.75 µM (active); in assay [13], 7.98 µM (active). Moreover, the compound was called inactive in assay [5], in assay [7], in [8], in [9] and in [4].
Consider `CCn1nc(C)c2c1C(=O)NCC(c1ccc(O)cc1)=N2`, for which the figures for the AC50 in [1] and in assay [4] were 11.9 µM (active) and 15.8 µM (active), respectively. The result in assay [5], in assay [6] and in assay [3] was inactive.
Turning to `Cc1nc(-c2ccccn2)ncc1C(=O)Nn1cc(C)c2cc(F)ccc21`, the compound was classed as inactive in assay [6], in [2] and in assay [3].
As for `NC(=O)NN=Cc1ccc([N+](=O)[O-])o1`, the call in [6], in assay [2] and in assay [3] was inactive.
Regarding `C[C@@H](Oc1ccc(CNC(=O)c2cccnc2Oc2ccc3c(c2)OCO3)c(F)c1)C(=O)O`, the AC50 in assay [1] was 22.2 µM (active). In addition, the outcome in assay [5], in [7], in [3], in [14] and in assay [4] was inactive.
Regarding `COc1cc2c(c(OC)c1OC)-c1ccc(OC)c(=O)cc1[C@@H](NC(C)=O)CC2`, the half-maximal activity concentration (AC50) in assay [15] is 0.107 µM (active); in assay [17] it was 0.067 µM (active); in [7], 61.5 µM (active); in assay [2] it was 0.0121 µM (active); in [3] it was 36.4 µM (active). Further, in [16], the compound was called inactive.
In the case of `CCCCCCCC/C=C\CCCCCCCC(=O)OC[C@@H](O)[C@H]1OC[C@H](O)[C@H]1O`, the result in assay [6] and in assay [3] was inactive.
As for `CC[C@H](C)C(=O)O[C@H]1C[C@H](O)C=C2C=C[C@H](C)[C@H](CC[C@@H](O)C[C@@H](O)CC(=O)O)[C@H]21`, the result in assay [6], in assay [7], in assay [2] and in assay [3] was inactive.
On to `COS(C)(=O)=O`, for which the AC50 is 49.7 µM (active) in assay [1] and 62.6 µM (active) in [2]. The outcome in assay [5], in assay [3] and in assay [4] was inactive.
On to `CCOc1ccc2[nH]cc(C(=O)NCc3ccccc3)c(=O)c2n1`, for which the call in assay [6] was inactive.
As for `Cn1c(=O)c2[nH]cnc2n(C)c1=O`, the compound was classed as inactive in assay [6], in assay [2] and in assay [3].
Turning to `NC(N)=O`, the compound was called inactive in assay [6] and in assay [3].
For the compound `Cc1cccc(O)c1C`, the AC50 in assay [1] is 17.3 µM (active). Further, the compound was classed as inactive in assay [5] and in [4].
`c1ccc2cc3ccccc3cc2c1`: the half-maximal activity concentration (AC50) in assay [15] is 10.4 µM (active); in assay [1] it was 10.6 µM (active). Further, the compound was classed as inactive in [16], in assay [5], in assay [17], in assay [3] and in [4].
Take `O=C(NO)C1(NS(=O)(=O)c2ccc(Oc3ccc(F)cc3)cc2)CCOCC1`: in [1], the AC50 is 18.1 µM (active). The compound was called inactive in [5], in assay [6], in [3] and in [4].
As to `COCc1nnc(-c2ccc[n+]([O-])c2)n1-c1c(Cl)c(Cl)cc2[nH]c(=O)c(=O)[nH]c12`, the call in assay [6] and in assay [3] was inactive.
`CC1(C)C(=O)N(Cl)C(=O)N1Cl`: the compound was called inactive in [6] and in assay [3].
In the case of `Cc1nccn1-c1ccc(Sc2cccc(C3(C(N)=O)CCOCC3)c2)cc1`, the compound was classed as inactive in assay [6] and in assay [3].
Regarding `O=C(O)c1cccc(C(=O)O)c1`, the compound was classed as inactive in [6] and in [3].
In the case of `CCc1ccc(O)c(C(C)(C)C)c1`, the AC50 in assay [1] is 13 µM (active); in assay [5] it was 12.6 µM (active); in assay [7], 25.1 µM (active). The compound was classed as inactive in [3] and in [4].

By AC50 is commonly meant the concentration giving half of the maximal activity seen.
